From PubChem BioAssay (NCI)
Compounds without any hit were thinned out: in the full panel of roughly 83,000, 20% have a hit.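 Values shown are percent growth following 48 h exposure of cells in 96-well plates to a single concentration of compound; below 10 was considered active.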 Unmarked numbers belong to inactive results. Calls of active or inactive are those of the source.

test system: SR leukemia; assay: NCI-60 one-dose screen, 48 h (100 = growth as untreated, 0 = no growth, -100 = all killed); settings: 10 µM unless noted
Experimental: Growth inhibition of the SR human tumor cell line is measured as a screen for anti-cancer activity. Cells are grown in 96 well plates and exposed to the test compound for 48 hours. Compounds are tested at a single concentration, which is 10^-5 M for most compounds. The reported endpoint is percent growth (GI% or GIPRCNT), where numbers from 0 - 100% represent growth inhibition, and numbers from -100% - 0 represent cell death. For example, a value of 40 represents 60% growth inhibition. A value of 0 means no net growth occurred over the course of the experiment. A value of -40 indicates 40% of cells at the beginning of the experiment died by the end of the experiment. A value of -100 means all cells are dead at the end of the experiment.
NCI-60 Human Tumor Cell Lines Screen was performed using the standard one-dose NCI protocol, which is described in more detail at https://dtp.cancer.gov/discovery_development/nci-60/default.htm.
Compounds with GIPRCNT values below 10 were considered active. Activity score was based on GIPRCNT using the following formula: […]
Score is 0 for GIPRCNT values of 100 or above, 50 for GIPRCNT values of 0, and 100 for GIPRCNT values of -100.

SMILES	growth
COc1cc(-c2ccc[nH]2)[nH]c1/C=C1\N=C(C)C(CC(=O)OCC(C)(C)C)=C1C	-54.2% (active)
COc1cc(/C=C2\C(=O)N(CCCOc3cc(O)c4c(=O)cc(-c5ccccc5)oc4c3)c3ccccc32)cc(OC)c1O	31.9%
C=CCn1cc(-c2nc3ccccc3s2)c2cc(-c3ccc4c5c(cccc35)C(=O)N(CCO)C4=O)ccc21	104%
c1csc(-c2cn3nc(-c4c[nH]c5ccccc45)sc3n2)c1	14.5%
O=CCCCOCc1ccccc1	96%
Nc1ncnc2c1N=C(c1ccc(Cl)cc1)CC(c1cccc(Nc3ccnc4cc(Cl)ccc34)c1)N2 (stereo not given)	-12.6% (active)
Brc1ccc(Nc2nc(Nc3cnc4ccccc4c3)c3[nH]cnc3n2)cc1	63.9%
CCCc1cc(=O)oc2c(C(=O)CC(C)C)c(O)c(CC=C(C)C)c(O)c12	14.3%
C/C(=C(\c1ccc(OCCN2CCCCCC2)cc1)c1ccc(OC(=O)c2ccccc2)cc1)c1ccc(Cl)cc1	-16.1% (active)
O=C1C=C(SCCO)C(=O)c2ccccc21	-16.1% (active)
Cn1c(=O)c2[nH]c(SC/C(=N/O)c3ccc(Br)cc3)nc2n(C)c1=O	60.4%
COC(=O)[C@]1(C)CCC[C@]2(C)[C@H]3C[C@@H]4[C@H]5[C@@H]6CC/C(=N\OCC/C(N)=N/O)[C@H]5[C@@]3(CC[C@H]21)CC4(C(C)C)O6	5.07% (active)
N#Cc1ccccc1-c1ccc(CN2C(=O)S/C(=C\c3ccc(Br)cc3)C2=O)cc1	89.3%
Cc1ccc(OCCOCCOCCOCCOCCOc2ccc(C)n(O)c2=S)c(=S)n1O	4.81% (active)
Cn1cc(-c2nonc2-c2c[nH]c3ccccc23)c2cc(Br)ccc21	15.3%
COc1ccc(/C=C(/C(=O)N2CCNCC2)c2cc(OC)c(OC)c(OC)c2)cc1O	3.13% (active)
COc1ccc2cc(C(=O)N3CCC([C@@H](C)C(=O)NCc4ccc5c(c4)OCO5)CC3)[nH]c2c1	62.6% [50 µM]
Cc1cccc(N2C(=O)/C(=C/C(Cl)=C/c3ccc([N+](=O)[O-])cc3)SC2=S)c1C	2.55% (active)
O=C(Nc1cccnc1Nc1ccccc1)c1cn(Cc2cccc(Oc3ccccc3)c2)nn1	26.6%
COc1ccc2c(c1)CC[C@@H]1[C@@H]2CC[C@]2(C)C3C(=CC(COC(C)=O)C4C(=O)N(c5ccc(Cl)cc5)C(=O)C43)C[C@@H]12 (stereo not given in full)	35.4%

SMILES	growth
O=c1cc(CNc2cc(F)cc(F)c2)c2ccc(I)cc2[nH]1	-0.446% (active)
COc1ccc(C(O)c2cc3c(N)c(C(=O)Nc4cccc5ccccc45)sc3nc2C)cc1 (stereo not given)	12.7%
COc1cc([C@@H](CCO)C[C@H](C)c2ccc3ccccc3c2)cc(OC)c1OC	24.5%
COc1cc(/C=C/c2cn[nH]c2-c2ccc(C)cc2)cc(OC)c1OC	12.3%
O=C(NN1C(=O)CSC1c1cccc([N+](=O)[O-])c1)c1ccc(NC(=O)c2ccccn2)cc1 (stereo not given)	20.5%
CCNC(=O)N1CCc2c(Br)c3c(c(OC)c2C1Cc1ccc(OC)cc1)OCO3 (stereo not given)	33.1%
CC[C@H](Nc1nc(N)nc(C)c1C#N)c1nc2cccc(CN(C)c3ncc(C(=O)NO)cn3)c2c(=O)n1-c1ccccc1	14.1%
c1ccc(-c2ccc3c(c2)C2(CCNCC2)CN3)cc1	96%
O=C(Nc1ccc(Nc2ccncc2)cc1)c1ccc(Nc2ccnc3ccc([N+](=O)[O-])cc23)cc1	-14.2% (active)
C=CC(CC(c1ccccc1)(c1ccccc1)c1ccccc1)N(CC)CC (stereo not given)	-6.97% (active)
Cc1ccc2c(c1)nc(C)n2-c1ncnc2c1CC(C)c1cc(O)ccc1N2C (stereo not given)	6.97% (active)
O=c1c2ccccc2n(C[C@H]2CO2)c2ccccc12	8.95% (active)
ClCCn1cnc2c(SCc3ccccc3)ncnc21	43.6%
COC1C(O)CC(OC2CC(OC3CC(O[C@@H]4C(=O)c5c(cc6cc(OC7CC(OC8CC(O)C(O)C(C)O8)C(O)C(C)O7)c(C)c(O)c6c5O)CC4[C@H](OC)[C@@H](O)C(C)=O)OC(C)C3O)OC(C)C2O)OC1C (stereo not given in full)	4.82% (active)
O=C1OCC2=C1C(c1ccccc1)c1cc3c(cc1N2CCO)OCCO3 (stereo not given)	19.7%
O=C1Nc2ccc(Cl)cc2/C1=C/c1ccc[nH]1	50.4%
CCOc1ccc(/C=C/C(=O)c2cccc(OCCCOc3cccc(C(=O)/C=C/c4ccc(OCC)cc4)c3)c2)cc1	90.1%
COc1cc(/C=C/C(=O)c2cccc(-n3cc(-c4ccc(Cl)cc4)[nH]c3=O)c2)ccc1O	33%
COc1ccc(C2C3=C(COC3=O)N(CCO)c3cc4c(cc32)OCO4)cc1OC (stereo not given)	24.3%
Cn1c(C#N)ccc1-c1ccc(F)c(NC(=O)c2ccc(F)cc2)c1	29.4%
